Source: PubChem BioAssay AID651820 (National Center for Advancing Translational Sciences (NCATS), 2012)
“And” between values parts separate entries of the source, which are not always exact repeats. Equal values may be shown once. Among all 340,000 compounds or so, about 12,000 (3.5%) were called active. Roughly 18% stayed inconclusive and do not appear here. Calls follow the shape of the dose curve; as a rule, active = well fitted inhibition curve with a large enough effect; inconclusive = small, poorly fitted or top-dose-only effect, or another doubt; inactive = no such curve, though single readings can be large or run the other way. The entries come from a sample that favours actives as a whole. A structure can be active in one record and inactive in another.
% is scaled to controls: 0 for no effect and ±100 for the full control effect; potency is read from the fitted curve at half-maximal effect.

Assay: qHTS Assay for Inhibitors of Hepatitis C Virus (HCV)
Conditions: Huh7.5.1 HCVcc-Cre infection, luciferase reporter, 44 h; series mostly up to 41.8 µM; activity change, negative = inhibition: at the top concentration
Procedure, shortened: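 Whole-lifecycle infectious HCVcc-Cre system; cells 1,000/well, compound then virus (~0.5 moi) added 4 h after plating, 44 h culture. Luciferase read 15 sec following 15 min substrate incubation, room temp.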
For CCOc1ccc(/C=C(/C#N)c2nnc(N3CCOCC3)n2-c2ccccc2)cc1OC, the “activity change, negative = inhibition” value was 2.12% (inactive). With CC(CN1CCCCC1)OC(=O)c1ccccc1Cl (stereo unspecified) the “activity change, negative = inhibition” value was 5.79% (inactive). With C[C@]12C=CC(=O)C=C1CC[C@@H]1[C@@H]2C(=O)C[C@@]2(C)[C@H]1CC[C@]2(O)C(=O)CO the Potency was “inactive and 2.82 µM (active)”. In the case of CCCCn1c(N)c(N(CCC(C)C)C(=O)CC2OC(=O)c3ccccc32)c(=O)[nH]c1=O (stereo unspecified), the “activity change, negative = inhibition” value is reported as 17.9% (inactive). For CCCCNC(=O)N(O)C1N(/N=C/c2ccccc2O)C(=S)SC1(C)C (stereo unspecified), the Potency was 7.08 µM (active). In the case of CCC[C@H]1CCCC/C=C\CCCC(=O)OCCN1C(=O)OC(C)(C)C, the “activity change, negative = inhibition” value is reported as 0.716% (inactive). For CN(C(=O)COC(=O)c1cc(-c2ccco2)nc2ccccc12)C1CCS(=O)(=O)C1 (stereo unspecified), the “activity change, negative = inhibition” value was -5.06% (inactive). For O=C(COC(=O)CN1C(=O)C2CCCCC2C1=O)Nc1ccc(F)c(F)c1F (stereo unspecified), the “activity change, negative = inhibition” value was 9.46% (inactive). With CCCCC[C@@H]1C=C(C(=O)O)[C@H](c2ccc(C#N)cc2)N1S(=O)(=O)c1ccc(C)cc1 the “activity change, negative = inhibition” value was -5.15% (inactive). In the case of COc1ccccc1-n1c(SCC(=O)O)nc2sc3c(c2c1=O)CCC3, the “activity change, negative = inhibition” value is reported as 9.4% (inactive). With O=C(/C=C/NNC(=O)c1cccc(Br)c1)c1ccccc1 the Potency was 10 µM (active). With CSc1ccccc1NC(=O)COC(=O)CCCOc1ccc(C)cc1 the “activity change, negative = inhibition” value was 26% (inactive). For CCC(O)CNc1nc(-n2nc(C)cc2C)nc2sc3c(c12)CC(C)(C)OC3 (stereo unspecified), the “activity change, negative = inhibition” value was -11% (inactive). With CCn1nc(NC(=O)c2ccco2)c2cc3ccc(C)cc3nc21 the Potency was 10 µM (active). In the case of O=c1c2ccccc2nc2n1C(CSc1ccc(F)cc1)CN2 (stereo unspecified), the “activity change, negative = inhibition” value is reported as 12.2% (inactive). With CCCCN1CC(COCc2ccccc2)OCCS1(=O)=O (stereo unspecified) the “activity change, negative = inhibition” value was -20.5% (inactive). In the case of COC(=O)C1=C(C)NC(=S)NC1c1ccc(OCC(=O)N2CC(C)OC(C)C2)c(OC)c1 (stereo unspecified), the “activity change, negative = inhibition” value is reported as 10.3% (inactive). With CCC(C)NC(=O)c1ccc(NC(=O)CC2SC(N3CCCCC3)=NC2=O)cc1 (stereo unspecified) the “activity change, negative = inhibition” value was 8.14% (inactive). With C[C@@H]1NS(=O)(=O)c2cc(Cl)ccc2O[C@@H]1c1ccccc1 the “activity change, negative = inhibition” value was 8.02% (inactive). With O=C(Cn1cnc2ccccc2c1=O)NNC(=O)c1ccccc1F the “activity change, negative = inhibition” value was 17.9% (inactive). For CCOC(=O)C1=C(c2ccccc2)NC(=O)NC1c1cc(OCC)c(O)c([N+](=O)[O-])c1 (stereo unspecified), the “activity change, negative = inhibition” value was 3.05% (inactive). In the case of OC(c1ccc(Cl)cc1)C(CN1CCOCC1)c1ccccc1 (stereo unspecified), the “activity change, negative = inhibition” value is reported as 12.9% (inactive). For CC1(C)C(=O)CCC2(C)C1=CCC1C2C(=O)CC2(C)C1CCC2(O)C(=O)CO (stereo unspecified), the “activity change, negative = inhibition” value was 9.92% (inactive). With CC(=O)Nc1cccc(Nc2nc(-c3cccs3)nc3ccccc23)c1 the Potency was 11.2 µM (active). In the case of O=C(NCC1CCCO1)c1ccc2ccccc2n1 (stereo unspecified), the “activity change, negative = inhibition” value is reported as -11.2% (inactive). With CN(C)c1ccc(-n2cccc2/C=C2/SC(=Nc3ccc(F)cc3)NC2=O)cc1 the “activity change, negative = inhibition” value was -22% (inactive). With COc1cccc(C=CC(=O)C=CC=Cc2ccccc2)c1 the “activity change, negative = inhibition” value was 0.583% (inactive). For COCCNc1nc(-n2nc(C)cc2C)nc2sc3c(c12)CCCC3, the Potency was 10 µM (active). In the case of COc1ccc(NS(=O)(=O)c2cc(NC(=O)COc3ccccc3F)ccc2OC)cc1, the Potency is reported as 11.2 µM (active). In the case of COc1cc(C=NNC(=O)c2cccnc2)ccc1OC(=O)c1ccccc1F, the “activity change, negative = inhibition” value is reported as -1.01% (inactive). With C[C@H](OC(=O)n1ccnc1)[C@@H]1O[C@@]2(C)CCC[C@@H]1O2 the “activity change, negative = inhibition” value was 4.05% (inactive).
